23 compounds from PubChem BioAssay can be followed below.

The term remaining activity denotes the signal under treatment as a percentage of the control signal. By inhibition is commonly meant the relative decrease from the control value, in per cent. For orientation: viability means the share of living cells, or the viability signal relative to a control.

The structures appear in SMILES notation. “And” between values parts separate entries of the source, which are not always exact repeats. Equal values may be shown once. Records with an inconclusive call do not appear. For part of these data: Entries with a potency or affinity are not part of this list. More than one record can exist for a structure, and the calls need not agree. The source made the active and inactive calls. Unless noted, how the calls were made is not given here.

Assay [1] deals with Aerobactin synthetase IucA (Klebsiella pneumoniae hvKP1). Description: Biochemical IucA enzyme inhibition primary screen of the Spectrum library (AID 1346200).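 Further: 100% = wells without compound and 0% = wells lacking enzyme.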 As to conditions: malachite green pyrophosphate, A620, at 8 µM, stronger effect = lower value.
Assay [2] deals with Aerobactin synthetase IucA (Klebsiella pneumoniae, hypervirulent). Kind of assay: IucA enzyme inhibition, biochemical, LOPAC library, absorbance readout (AID 1346212).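 Further: 100% = no compound wells and 0% = no enzyme wells.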 To be noted: IucA enzyme assay, absorbance (OD) readout; stronger effect = lower value;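 tested at 8 µM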.
The nature of assay [3]: sensitizers of A549 cells to miR-34 induction, primary screen, imaging, A549 dox-inducible miR-34, nuclei and caspase counts (AID 1347080;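 active means compounds whose cell count with miR-34 switched on is under 0.7 times the count with it off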). As to conditions: A549 miR-34 inducible, Hoechst nuclei count, 48 h.
A short description of assay [4]: circadian clock period modulators, cell-based, LOPAC library, luminescence reporter (AID 2774).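 Further: values are relative to mean of DMSO wells on each plate.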 As to conditions: circadian reporter cells, at 7 µM, actives lie on both sides.
In assay [5] the test system is Hepatitis C virus NS3 helicase. Kind of assay: HCV NS3 helicase inhibitors, primary screen, biochemical, fluorescence polarization, LOPAC1280 library (AID 687035; in the data active means inhibition above about 37%). As to conditions: Purified HCV NS3 helicase, Cy5-dT15 ssDNA binding fluorescence polarization; stronger effect = higher value; concentration not given here.
Assay [6] can be described thus: Cy5 fluorescence quenching or enhancement artefacts, artefact control for HCV NS3 helicase inhibitor project, biochemical, LOPAC1280 (AID 687037). To be noted: Cy5-DNA-NS3h complex fluorescence interference counterscreen. A general note: The purpose of a counterscreen is to sort out artefacts and off-target activity.
A short description of assay [7]: viability rescue of complex I mutant cybrids, primary screen, cell-based, galactose medium, ATP luminescence (AID 1645843;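 active means z-score of at least 1.8 in each of two replicates, scored against plate mean and spread of sample wells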;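 further: positive z means more ATP and so rescue of galactose-driven cybrid death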). As to conditions: complex I mutant cybrid cells, 72 h, stronger effect = higher value.
Assay [8] can be described thus: polyglutamine-triggered caspase-3 activation inhibitors, cell-based (AID 1583). As to conditions: polyglutamine-induced caspase-3 activation, cell assay; stronger effect = higher value;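 tested at 10 µM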.
Assay [9] addresses Huntingtin (Homo sapiens) (UniProt P42858). Description: inhibitors of mutant Htt aggregation in vitro, dose response, QA1 (AID 1584). As to conditions: in vitro mutant huntingtin aggregation assay; confirmation test; at 10 µM; stronger effect = lower value.
Assay [10] in a line: suppressors of polyQ aggregation in yeast, 75Q-TubU reporter (AID 1593). To be noted: Yeast 75Q polyglutamine aggregation reporter.
The nature of assay [11]: rescue of polyQ-huntingtin neuronal dysfunction in worms, whole organism, C. elegans mechanosensory neurons, N-terminal huntingtin (AID 1599). To be noted: touch response, stronger effect = higher value.
Assay [12] is described as follows: inhibitors of mitochondrial cytochrome c release, biochemical, purified mitochondria (AID 1603).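 Further: mouse liver mitochondria challenged with calcium chloride; signal normalized to the plate average as 100%.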 To be noted: stronger effect = lower value.
A short description of assay [13]: inhibitors of polyQ protein aggregation (AID 1604). To be noted: polyglutamine-induced protein aggregation inhibition assay; stronger effect = higher value; tested at 2.5 µM.
The nature of assay [14]: enhancers of glutamate uptake in motor neurons, MN-1 cell line (AID 1612).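 Further: tested at 1 µM final; 0% = mean of DMSO vehicle wells on each plate; positive means more glutamate uptake than control and negative means less.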 As to conditions: MN-1 motor neuron cells, stronger effect = higher value.
The nature of assay [15]: suppressors of polyglutamine aggregation in yeast, 75Q-TubH (AID 1616). As to conditions: S. cerevisiae 75Q-TubH polyglutamine aggregation suppression; stronger effect = higher value.
Assay [16] can be described thus: reducers of polyQ inclusions in PC12 cells, cell-based, NGF-treated PC12, GFPQ80 (AID 1614).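 Further: lower means fewer inclusions and 0 means no inclusions at all.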 As to conditions: PC12 NGF-treated GFP-polyQ80 inclusion reduction.
Assay [17] in a line: phospholipid biosynthesis inhibitors in animal cells, primary screen, cell-based, LOPAC library, screen 4 (AID 1347384). As to conditions: phospholipid biosynthesis inhibition screen, at 10 µM.
Assay [18] can be described thus: liver-stage malaria parasite growth inhibition, primary screen, cell-based, HepG2, luciferase luminescence, HepG2 viability (AID 624349; in the data active means parasite load remaining mostly below about 12%, no sharp cut-off; inactive means mostly above about 10%;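 further: 100% = mean of DMSO negative control wells on the same plate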). To be noted: P. berghei liver stage in HepG2, luciferase luminescence, concentration not given here; parasite load remaining: stronger effect = lower value; viability: measured here: HepG2 viability without parasites.
Assay [19] has as its target Mitogen-activated protein kinase 7 (Homo sapiens) (UniProt Q13164). Kind of assay: ERK5 transactivation activators in reporter cells, primary screen, cell-based, HTS (AID 1508626;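 active means luciferase signal above three times the same-plate solvent-only control wells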;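 further: luciferase driven by Gal4-ERK5 fusion binding five Gal4 sites before minimal TATA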). As to conditions: HeLa Gal4-ERK5 transactivation, 18 h, at 5 µM, stronger effect = higher value.
Setting [20] is: measured here: relative caspase fold change +Dox/-Dox.
[21] abbreviates: measured here: total cells with miR-34 induction, stronger effect = lower value.
Where [22] appears, read: measured here: total cells without miR-34 induction.

Chain of Mitogen-activated protein kinase 7 (Homo sapiens) (Q13164 whole entry, looked up, the tested form may be a part): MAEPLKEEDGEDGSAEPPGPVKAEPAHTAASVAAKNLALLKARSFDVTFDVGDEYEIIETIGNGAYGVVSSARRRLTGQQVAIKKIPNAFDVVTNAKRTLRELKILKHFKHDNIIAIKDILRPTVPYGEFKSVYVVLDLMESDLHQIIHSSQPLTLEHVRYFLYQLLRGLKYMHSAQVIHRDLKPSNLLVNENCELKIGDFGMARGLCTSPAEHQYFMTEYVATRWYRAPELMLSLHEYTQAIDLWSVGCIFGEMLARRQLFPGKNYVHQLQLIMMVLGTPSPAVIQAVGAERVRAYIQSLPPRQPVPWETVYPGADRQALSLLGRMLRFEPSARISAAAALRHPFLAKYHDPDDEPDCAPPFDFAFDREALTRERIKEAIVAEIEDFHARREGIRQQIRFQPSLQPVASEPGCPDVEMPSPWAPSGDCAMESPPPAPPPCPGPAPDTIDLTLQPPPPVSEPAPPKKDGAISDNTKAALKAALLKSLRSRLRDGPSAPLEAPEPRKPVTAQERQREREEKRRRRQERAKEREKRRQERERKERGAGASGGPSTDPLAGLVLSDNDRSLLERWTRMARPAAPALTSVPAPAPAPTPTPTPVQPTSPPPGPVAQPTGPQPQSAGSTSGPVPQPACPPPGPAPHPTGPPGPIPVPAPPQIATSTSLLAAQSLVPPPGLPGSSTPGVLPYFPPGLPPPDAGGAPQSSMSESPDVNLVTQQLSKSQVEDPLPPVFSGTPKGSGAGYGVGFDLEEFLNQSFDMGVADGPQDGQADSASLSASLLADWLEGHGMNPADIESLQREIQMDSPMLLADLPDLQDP
Chain of Huntingtin (Homo sapiens) (P42858 whole entry, looked up): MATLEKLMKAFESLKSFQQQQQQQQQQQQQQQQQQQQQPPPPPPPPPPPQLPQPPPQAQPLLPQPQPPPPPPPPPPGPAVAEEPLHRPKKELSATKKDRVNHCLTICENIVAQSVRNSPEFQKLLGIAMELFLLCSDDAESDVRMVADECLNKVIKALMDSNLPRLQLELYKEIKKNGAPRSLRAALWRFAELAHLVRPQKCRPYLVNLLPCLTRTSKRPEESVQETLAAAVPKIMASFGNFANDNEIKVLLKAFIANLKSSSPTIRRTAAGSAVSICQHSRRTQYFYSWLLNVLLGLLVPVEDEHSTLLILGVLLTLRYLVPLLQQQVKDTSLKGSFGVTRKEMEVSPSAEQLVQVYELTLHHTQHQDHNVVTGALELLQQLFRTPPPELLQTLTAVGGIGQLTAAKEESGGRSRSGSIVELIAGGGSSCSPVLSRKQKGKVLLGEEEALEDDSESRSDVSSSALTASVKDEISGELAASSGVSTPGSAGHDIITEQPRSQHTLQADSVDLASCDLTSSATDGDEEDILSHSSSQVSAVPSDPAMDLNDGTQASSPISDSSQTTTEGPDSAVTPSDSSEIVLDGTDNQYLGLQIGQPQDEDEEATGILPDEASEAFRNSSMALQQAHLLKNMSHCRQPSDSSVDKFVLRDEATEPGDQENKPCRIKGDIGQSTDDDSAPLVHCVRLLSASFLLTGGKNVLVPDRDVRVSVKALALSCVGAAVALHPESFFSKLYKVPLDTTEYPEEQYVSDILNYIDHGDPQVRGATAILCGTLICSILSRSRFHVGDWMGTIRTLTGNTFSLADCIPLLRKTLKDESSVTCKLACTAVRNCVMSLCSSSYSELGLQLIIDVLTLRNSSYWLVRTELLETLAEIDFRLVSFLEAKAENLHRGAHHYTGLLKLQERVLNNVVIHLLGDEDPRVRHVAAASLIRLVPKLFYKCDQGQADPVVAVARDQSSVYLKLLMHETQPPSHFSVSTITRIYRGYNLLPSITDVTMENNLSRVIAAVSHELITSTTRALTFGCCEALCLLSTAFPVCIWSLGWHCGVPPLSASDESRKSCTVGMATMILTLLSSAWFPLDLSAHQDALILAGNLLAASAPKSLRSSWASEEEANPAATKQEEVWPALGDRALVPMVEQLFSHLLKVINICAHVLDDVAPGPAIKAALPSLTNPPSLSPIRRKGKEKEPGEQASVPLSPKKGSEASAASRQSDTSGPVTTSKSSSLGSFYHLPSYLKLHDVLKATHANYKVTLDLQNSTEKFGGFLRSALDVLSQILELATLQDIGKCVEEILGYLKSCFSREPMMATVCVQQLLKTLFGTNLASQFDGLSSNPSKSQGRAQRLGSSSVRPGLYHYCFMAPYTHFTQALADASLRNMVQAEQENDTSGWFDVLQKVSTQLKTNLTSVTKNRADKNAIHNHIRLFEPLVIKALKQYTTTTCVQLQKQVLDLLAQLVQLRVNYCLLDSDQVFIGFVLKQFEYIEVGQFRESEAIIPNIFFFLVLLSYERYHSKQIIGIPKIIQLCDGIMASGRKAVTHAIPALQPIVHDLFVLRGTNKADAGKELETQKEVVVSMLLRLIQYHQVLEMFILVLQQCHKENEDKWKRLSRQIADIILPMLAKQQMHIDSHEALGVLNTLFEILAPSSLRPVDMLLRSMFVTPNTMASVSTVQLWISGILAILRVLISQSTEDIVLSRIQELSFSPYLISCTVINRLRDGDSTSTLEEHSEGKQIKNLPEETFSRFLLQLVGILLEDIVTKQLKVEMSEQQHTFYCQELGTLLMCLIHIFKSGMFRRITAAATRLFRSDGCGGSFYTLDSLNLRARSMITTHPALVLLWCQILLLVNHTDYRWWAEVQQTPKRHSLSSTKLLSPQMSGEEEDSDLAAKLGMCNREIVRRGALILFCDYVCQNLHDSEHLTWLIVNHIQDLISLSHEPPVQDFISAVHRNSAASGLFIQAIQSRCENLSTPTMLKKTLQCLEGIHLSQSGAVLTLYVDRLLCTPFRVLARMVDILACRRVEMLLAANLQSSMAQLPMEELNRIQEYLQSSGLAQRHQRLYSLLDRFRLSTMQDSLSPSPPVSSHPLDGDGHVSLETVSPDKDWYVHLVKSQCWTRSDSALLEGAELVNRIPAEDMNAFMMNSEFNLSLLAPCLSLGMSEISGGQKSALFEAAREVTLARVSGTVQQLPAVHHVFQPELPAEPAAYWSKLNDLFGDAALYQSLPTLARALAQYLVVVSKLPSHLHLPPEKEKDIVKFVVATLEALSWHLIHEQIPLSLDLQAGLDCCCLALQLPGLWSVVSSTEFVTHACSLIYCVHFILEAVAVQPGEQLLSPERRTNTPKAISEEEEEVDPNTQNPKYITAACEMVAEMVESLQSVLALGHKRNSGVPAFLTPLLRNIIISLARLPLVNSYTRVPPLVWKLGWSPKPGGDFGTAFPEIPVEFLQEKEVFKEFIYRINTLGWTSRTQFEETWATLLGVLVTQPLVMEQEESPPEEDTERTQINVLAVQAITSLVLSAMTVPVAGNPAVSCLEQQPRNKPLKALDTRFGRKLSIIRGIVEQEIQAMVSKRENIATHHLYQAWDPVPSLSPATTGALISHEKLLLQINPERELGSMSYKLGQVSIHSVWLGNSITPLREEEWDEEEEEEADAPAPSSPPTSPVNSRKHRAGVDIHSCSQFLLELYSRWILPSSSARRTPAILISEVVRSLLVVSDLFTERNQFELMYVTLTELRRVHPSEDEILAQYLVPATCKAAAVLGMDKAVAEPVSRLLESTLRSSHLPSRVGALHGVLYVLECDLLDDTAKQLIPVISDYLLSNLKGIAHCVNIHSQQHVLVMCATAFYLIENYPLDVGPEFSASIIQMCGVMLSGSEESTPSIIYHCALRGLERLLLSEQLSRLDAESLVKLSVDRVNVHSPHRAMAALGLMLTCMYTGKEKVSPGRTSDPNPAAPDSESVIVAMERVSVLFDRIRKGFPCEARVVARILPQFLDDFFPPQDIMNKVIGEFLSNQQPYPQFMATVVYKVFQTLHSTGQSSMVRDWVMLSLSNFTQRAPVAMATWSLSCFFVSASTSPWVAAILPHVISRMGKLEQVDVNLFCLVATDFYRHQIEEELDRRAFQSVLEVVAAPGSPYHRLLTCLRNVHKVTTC

Take `NC/C=C/C(=O)O`: in assay [1], the activity remaining was 107% (inactive). For the same compound, the remaining activity in [2] is 101% (inactive).
In the case of `NC(N)=NC(N)=Nc1ccccc1`, in assay [1], the activity remaining was 123% (inactive). In assay [2], the remaining activity was 101% (inactive).
Take `N[C@@H](CC(=O)N1CCn2c(nnc2C(F)(F)F)C1)Cc1cc(F)c(F)cc1F`: in [1], the activity remaining is 110% (inactive). Moreover, the fold change in assay [3] (stronger effect = lower value, cell number ratio, induced over uninduced) is 0.907 (inactive); in [3] (setting [20]), 5.09. For the same compound, the cell count in assay [3] (setting [21]) is 11900; in [3] (setting [22]), 13100.
Take `NCCc1cnc[nH]1`: the activity remaining in assay [1] is 112% (inactive). Besides, the remaining activity in [2] was 112% (inactive).
Take `C[N+]1(C)C2CC(OC(=O)[C@@H](CO)c3ccccc3)CC1C1OC12` (some centres not stated): the activity remaining in [1] was 102% (inactive). The fold change in [3] (stronger effect = lower value) was 0.839 (inactive); in [3] (setting [20]), 1.06. Further, the values for the cell count in assay [3] (setting [21]) and in [3] (setting [22]) were 10100 and 12100, respectively.
With `CC(C)(C)NCC(O)c1ccc(O)c(CO)c1` (configuration not stated), the activity remaining in [1] is 110% (inactive). Also, the remaining activity in assay [2] was 121% (inactive) and 104% (inactive).
As for `CCc1cccc2c3c([nH]c12)C(CC)(CC(=O)O)OCC3` (configuration not stated), in assay [1], the activity remaining is 116% (inactive). Moreover, the remaining activity in assay [2] is 116% (inactive).
Turning to `CC1OC1P(=O)(O)O` (configuration not stated), the period change in assay [4] was -0.1 h (inactive). Besides, in assay [5], the inhibition was -2% (inactive). Also, in assay [6], the fluorescence ratio (interference) is 1 (inactive). Moreover, in assay [1], the activity remaining is 94.8% (inactive). The remaining activity in [2] is 105% (inactive). In addition, the fold change in assay [3] (stronger effect = lower value) was 1.08 (inactive) and 0.849 (inactive); in assay [3] (setting [20]), 1.1 and 5.83. In addition, the cell count in [3] (setting [21]) is 10700 and 11000; in [3] (setting [22]), 9890 and 12900. In assay [7], the z-score was 0.665 (inactive).
In the case of `CN(C)C(=O)Oc1cccc([N+](C)(C)C)c1`, the activity remaining in assay [1] was 87.4% (inactive). Further, the remaining activity in assay [2] is 120% (inactive).
For `Nc1c2c(nc3ccccc13)CCCC2` the same measures were 118% (inactive) and 119% (inactive).
For `O=C(c1ccc(OCCN2CCCCC2)cc1)c1c(-c2ccc(O)cc2)sc2cc(O)ccc12` the same measures were 105% (inactive) and 92% (inactive).
With `O=C(O)c1cc2cc(F)ccc2[nH]1`, in [1], the activity remaining was 106% (inactive). For the same compound, the remaining activity in assay [2] is 86.3% (inactive).
Taken in the same sequence, the figures for `CCCN(CCC)CCc1cccc2c1CC(=O)N2` were 98.7% (inactive) and 80.8% (inactive).
Take `C[C@](N)(Cc1ccc(O)cc1)C(=O)O`: the activity remaining in [1] was 120% (inactive). The remaining activity in assay [2] was 110% (inactive).
For the compound `CC(CN1c2ccccc2Sc2ccccc21)N(C)C` (configuration not stated), the activity remaining in assay [1] is 78.1% (inactive). Further, in assay [2], the remaining activity is 109% (inactive).
`C[n+]1cc2c3c(ccc2c2ccc4cc5c(cc4c21)OCO5)OCO3`: in [8], the inhibition was 89.4%. Further, the aggregation ratio in assay [9] was determined as 0.44. Moreover, the score in assay [10] turned out to be 0.8. The rescue above control in assay [11] is -18. The cytochrome c release ratio in [12] is 1.22. For the same compound, the inhibition of aggregation in [13] is -2.89%. In addition, in [14], the glutamate uptake change is -11.9%. Further, in [15], the aggregation suppression score was 0.576. In addition, in [1], the activity remaining was 97.5% (inactive). In assay [2], the remaining activity is 102% (inactive).
For `CN(C)CCC=C1c2ccccc2CCc2ccccc21`, the activity remaining in assay [1] was 110% (inactive). In assay [2], the remaining activity is 106% (inactive).
`CCCCCCCCCCCCCC(=O)O[C@@H]1[C@@H](C)[C@@]2(O)[C@@H](C=C(CO)C[C@]3(O)C(=O)C(C)=C[C@@H]23)[C@@H]2C(C)(C)[C@]12OC(C)=O`: the activity remaining in assay [1] is 115% (inactive). Besides, in assay [2], the remaining activity is 75.1% (inactive). For the same compound, the values for the fold change in assay [3] (stronger effect = lower value) and in assay [3] (setting [20]) were 0.96 (inactive) and 1.01, respectively. Further, the cell count was found to be 240 in assay [3] (setting [21]) and 250 in assay [3] (setting [22]).
Regarding `COc1cc([C@@H]2c3cc4c(cc3[C@H](O)[C@H]3COC(=O)[C@H]23)OCO4)cc(OC)c1OC`, the inhibition in assay [8] was -31.7%. The compound also returned a score in assay [10] of 0.81. In addition, the rescue above control in assay [11] is -13.8. The cytochrome c release ratio in [12] amounted to 1.06. The inhibition of aggregation in assay [13] was determined as 58.9%. Further, the glutamate uptake change in assay [14] came to 21.3%. In addition, the inclusion score in assay [16] stood at 2. For the same compound, in assay [15], the aggregation suppression score is 0.784. In addition, in assay [1], the activity remaining was 102% (inactive). Besides, the remaining activity in [2] was 124% (inactive).
With `CN1C(=O)CC[C@H]1c1cccnc1`, in assay [1], the activity remaining was 101% (inactive). Moreover, the remaining activity in assay [2] is 122% (inactive).
In the case of `CN1CCN(CCCN2c3ccccc3Sc3ccc(Cl)cc32)CC1`, in assay [1], the activity remaining is 123% (inactive). Further, the remaining activity in assay [2] was 86.1% (inactive). Moreover, the compound was classed as inactive in assay [17].
For `C[N+](C)(C)CCCCCC[N+](C)(C)C`, in assay [1], the activity remaining is 122% (inactive). For the same compound, the remaining activity in [2] is 99.1% (inactive) and 87% (inactive).
For the compound `CC[C@@]1(C2O[C@@H](C3O[C@@](O)(CC)[C@H](C)C[C@@H]3C)C[C@@H]2C)CC[C@H]([C@]2(C)CCC3(C[C@H](O)[C@@H](C)[C@@H]([C@H](C)[C@@H](OC)[C@H](C)C(=O)O)O3)O2)O1` (some centres not stated), in assay [18], the parasite load remaining is 17.9% (inactive). Moreover, the viability in assay [18] amounted to 72.8%. In addition, in assay [1], the activity remaining was 112% (inactive). For the same compound, the fold change in assay [3] (stronger effect = lower value) was 1.04 (inactive); in [3] (setting [20]), 1.48. Further, the cell count in assay [3] (setting [21]) turned out to be 3480; in assay [3] (setting [22]), 3340. For the same compound, in assay [19], the luciferase signal is 32 AU (inactive).
